Our source for the Potency and outcome values is PubChem BioAssay (NCATS).

Experiment [1] can be described thus: Primary qHTS for inhibitors of La Crosse Virus (LACV) - induced cell death in SH-SY5Y cells (AID 1508616; active = well fitted curve in the direction sought with a large enough effect; an effect the other way counts as inactive or inconclusive;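 also: top concentration of the series differs between compounds; higher means more rescue of cells from virus-induced death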). In outline:
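SH-SY5Y cells (6000/well) plated 24 h, then given compounds by pin transfer and LACV at 0.01 MOI for 6 days at 37C. Viability measured by ATPLite luminescence, normalized to infected DMSO and uninfected DMSO.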
In general terms: In qHTS, concentration-response curves come from the screen itself.

The target in experiment [2] is Calcium and integrin-binding protein 1 (Homo sapiens) (UniProt Q99828). As to the kind of experiment: Primary qHTS for Identification of Calcium Integrin Binding Protein 1 (CIB1) Competitor (AID 1508620; active = well fitted curve in the direction sought with a large enough effect; an effect the other way counts as inactive or inconclusive;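 also: GST tagged CIB1 binding a fluorescein labelled alphaIIb integrin peptide tracer; top concentration of the series differs between compounds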). The procedure, abridged:
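Fluorescence polarization competition: GST-tagged CIB1 (1 uM final) preincubated with compound 15 min at room temperature, then FITC-labelled alphaIIb peptide (100 nM final) added. After 15 min at room temperature, polarization read at Ex 480/Em 540.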

Experiment [3] can be described thus: Primary qHTS for small molecule stabilizers of the endoplasmic reticulum resident proteome: Secreted ER Calcium Modulated Protein (SERCaMP) assay (AID 1508630; active = well fitted curve in the direction sought with a large enough effect; an effect the other way counts as inactive or inconclusive). In outline:
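GLuc-SERCaMP-expressing SH-SY5Y cells, pretreated 16 h with compound, are challenged with thapsigargin to empty ER calcium stores; after 4 h, coelenterazine is added directly to the medium and luminescence is imaged.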

Experiment [4] can be described thus: Primary qHTS for inhibitors of MERS-S pseudo-typed particle cell entry (AID 1479149). Also: nearly all actives have a fitted effect of over 60% in size. Also: potency is read from the fitted curve at half-maximal effect.
The nature of experiment [5]: Primary qHTS for Vero E6 cytotoxicity: counterscreen for inhibitors of SARS-S pseudo-typed particle cell entry (AID 1479150). Also: potency is read from the fitted curve at half-maximal effect.
Experiment [6] can be described thus: Primary qHTS for Huh7 cytotoxicity: counterscreen for inhibitors of MERS-S pseudotyped particle cell entry (AID 1479147).
Experiment [7] is described as follows: Confirmatory qHTS for activators (rescue) of SARS-CoV-2 Cytopathic Effect (CPE) (AID 1508606). Also: potency is read from the fitted curve at half-maximal effect; nearly all actives have a fitted effect of over 70% in size.
The nature of experiment [8]: Confirmatory qHTS for VERO E6 Cytotoxicity Assay: Counterscreen for SARS-CoV-2 CPE Assay (AID 1508605). Also: series mostly up to about 20 µM; nearly all actives have a fitted effect of over 60% in size.

Inconclusive results are not listed. Where a call stands in place of a potency, no number is given. Active and inactive are the calls of the source. Unless noted, calls follow the shape of the full dose curve. Numbered stars: 1 amine (or outer) side, 2 acyl side, 3 side chain; on linkers, the order of the positions; unused ones are H or OH. Bridge positions count the residues as written; N and C are the ends. Square brackets hold non-standard residues; d marks the D form. Peptide text beside a SMILES is read from it. I, II: the chains in the order shown. Actinocin(9to1) = Cc1c2oc3c(C)ccc(C(=O)[*:1])c3nc-2c(C(=O)[*:2])c(N)c1=O; NMeV = CN[C@H](C(=O)O)C(C)C; Sar = CNCC(=O)O

Calcium and integrin-binding protein 1 (Homo sapiens), sequence (Q99828 whole entry, looked up): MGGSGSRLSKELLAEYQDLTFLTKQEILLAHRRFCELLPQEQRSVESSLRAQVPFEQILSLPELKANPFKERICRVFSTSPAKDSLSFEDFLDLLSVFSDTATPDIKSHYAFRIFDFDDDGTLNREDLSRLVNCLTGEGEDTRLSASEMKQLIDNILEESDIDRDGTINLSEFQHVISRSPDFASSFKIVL

On to `NP(N)(=O)NC(=O)c1ccc(F)cc1`, for which the Potency entry in experiment [1] and in experiment [2] was “inactive” each time. In addition, the outcome in experiment [3] was inactive.

In the case of `NCCc1cc(O)c(O)cc1O`, the Potency entry in experiment [1] and in experiment [2] was “inactive” throughout. Further, the result in experiment [3] was inactive.

For `CC1=C2C[C@@H]3[C@@H](CC=C4C[C@@H](O)CC[C@@]43C)[C@@H]2CC[C@]12O[C@H]1C[C@H](C)CN[C@H]1[C@H]2C`, the Potency entry in experiment [2] was “inactive”. Moreover, the outcome in experiment [3] was inactive.

`Nc1nc(=S)c2[nH]cnc2[nH]1`: the Potency entry in experiment [4] is “inactive”.

Consider `OCCN1CCN(CCCN2c3ccccc3Sc3ccc(C(F)(F)F)cc32)CC1`, for which, in experiment [5], the Potency entry was “inactive”.

For `C[C@@H]1[C@@H](CC(C[C@H]2O[C@@H]3O[C@]4(C)CC[C@@H]5[C@H](C)CC[C@@H]([C@H]2C)[C@@]35OO4)C[S+](=O)([O-])c2ccc(COC(=O)N(C)C)cc2)O[C@@H]2O[C@]3(C)CC[C@H]4[C@H](C)CC[C@@H]1[C@@]24OO3` (stereo partly drawn), in experiment [2], the Potency result was “inactive”. In experiment [3], the outcome was inactive.

Regarding `CN(C)CCCN1c2ccccc2Sc2ccc(Cl)cc21`, the Potency entry in experiment [6] and in experiment [5] was “inactive” throughout. For the same molecule, the Potency in experiment [7] was 11.2 µM (active).

Take `CCN(CC)C(=S)SSC(=S)N(CC)CC`: the Potency result in experiment [4] was “inactive”.

`N[C@@H](Cc1ccc(Oc2cc(I)c(O)c(I)c2)c(I)c1)C(=O)O`: the Potency entry in experiment [1] is “inactive”. Also, in experiment [3], the outcome was inactive.

For `CC(=O)Oc1ccccc1C(=O)Nc1ncc([N+](=O)[O-])s1`, the Potency in experiment [4] was 5.62 µM (active); in experiment [5], 28.2 µM (active); in experiment [7] it was 5.01 µM (active).

As to `CN(C)CCC=C1c2ccccc2C=Cc2ccccc21`, the Potency result in experiment [6], in experiment [5] and in experiment [8] was “inactive” each time.

Consider `COc1ccccc1OCCNCC(O)COc1cccc2[nH]c3ccccc3c12` (stereo not drawn), for which the Potency result in experiment [6], in experiment [5] and in experiment [8] was “inactive” in each case. For the same molecule, in experiment [7], the Potency was 10 µM (active).

For the molecule `CC1(CN2CCC(n3c(=O)[nH]c4ccccc43)CC2)OCc2ccccc2-n2cccc21` (stereo not drawn), in experiment [8], the Potency entry was “inactive”.

Turning to `CCC(C)n1ncn(-c2ccc(N3CCN(c4ccc(OC[C@H]5CO[C@](Cn6cncn6)(c6ccc(Cl)cc6Cl)O5)cc4)CC3)cc2)c1=O` (stereo partly drawn), the Potency in experiment [4] is 2.51 µM (active). The Potency result in experiment [5] is “inactive”.

In the case of `CCC1=C[C@@H]2CN(C1)Cc1c([nH]c3ccccc13)[C@@](C(=O)OC)(c1cc3c(cc1OC)N(C)[C@H]1[C@@](O)(C(=O)OC)[C@H](OC(C)=O)[C@]4(CC)C=CCN5CC[C@]31[C@@H]54)C2`, in experiment [4], the Potency was 3.16 µM (active).

`CN(C)CCC=C1c2ccccc2CCc2ccccc21`: the Potency entry in experiment [6], in experiment [5] and in experiment [8] was “inactive” in each case.

Take `O=c1oc2ccccc2c(O)c1C(CC(O)c1ccc(-c2ccc(Br)cc2)cc1)c1ccccc1` (stereo not drawn): the Potency entry in experiment [1] was “inactive”. In experiment [3], the outcome was inactive.

As for `CNCCCN1c2ccccc2CCc2ccccc21`, the Potency result in experiment [6], in experiment [5] and in experiment [8] was “inactive” throughout.

Consider `O=C(CCCN1CCC(O)(c2ccc(Cl)cc2)CC1)c1ccc(F)cc1`, for which the Potency entry in experiment [5] is “inactive”.

Take `C[C@@H]1[C@@H](C(=O)C[C@H]2O[C@@H]3O[C@]4(C)CC[C@@H]5[C@H](C)CC[C@@H]([C@H]2C)[C@@]35OO4)O[C@@H]2O[C@]3(C)CC[C@H]4[C@H](C)CC[C@@H]1[C@@]24OO3`: in experiment [2], the Potency entry was “inactive”. Also, the outcome in experiment [3] was inactive.

With `CCCNCC(O)COc1ccccc1C(=O)CCc1ccccc1` (stereo not drawn), the Potency entry in experiment [5] and in experiment [8] was “inactive” throughout.

With `COC1=CC(=O)C[C@@H](C)[C@]12Oc1c(Cl)c(OC)cc(OC)c1C2=O`, the Potency entry in experiment [4] and in experiment [5] was “inactive” throughout.

`CNCCCC1c2ccccc2C=Cc2ccccc21`: the Potency result in experiment [5] and in experiment [8] was “inactive” in each case.

Turning to `CN(C)C(=O)C(CCN1CCC(O)(c2ccc(Cl)cc2)CC1)(c1ccccc1)c1ccccc1`, the Potency result in experiment [5] and in experiment [8] was “inactive” throughout.

As to `CNCCC(Oc1ccc(C(F)(F)F)cc1)c1ccccc1` (stereo not drawn), the Potency result in experiment [5] and in experiment [8] was “inactive” each time.

`Cc1sc2c(c1C)C(c1ccc(Cl)cc1)=N[C@@H](CC(=O)OC(C)(C)C)c1nnc(C)n1-2`: the Potency entry in experiment [2] is “inactive”. In addition, the outcome in experiment [3] was inactive.

Consider `CNC(=O)N1N=C(c2ccc(N)cc2)c2cc3c(cc2CC1C)OCO3` (stereo not drawn), for which the Potency result in experiment [2] was “inactive”. In experiment [3], the outcome was inactive.

Turning to `COc1cc2nc(N3CCN(C(=O)C4COc5ccccc5O4)CC3)nc(N)c2cc1OC` (stereo not drawn), the Potency result in experiment [6], in experiment [5] and in experiment [8] was “inactive” each time.

Consider `CCc1nn(CCCN2CCN(c3cccc(Cl)c3)CC2)c(=O)n1CCOc1ccccc1`, for which, in experiment [5], the Potency entry is “inactive”.

Take `Cc1c2oc3c(C)ccc(C(=O)N[C@@H]4C(=O)N[C@H](C(C)C)C(=O)N5CCC[C@H]5C(=O)N(C)CC(=O)N(C)[C@@H](C(C)C)C(=O)O[C@@H]4C)c3nc-2c(C(=O)N[C@@H]2C(=O)N[C@H](C(C)C)C(=O)N3CCC[C@H]3C(=O)N(C)CC(=O)N(C)[C@@H](C(C)C)C(=O)O[C@@H]2C)c(N)c1=O` (I: T[dV]P[Sar][NMeV] / II: T[dV]P[Sar][NMeV]; ester I:1-I:C, II:1-II:C; linker I:N-II:N via Actinocin(9to1)): in experiment [5], the Potency entry is “inactive”.

For `CN1CCC(=C2c3ccccc3C=Cc3ccccc32)CC1`, the Potency result in experiment [6], in experiment [5] and in experiment [8] was “inactive” throughout.

On to `CN1CCN(CCCN2c3ccccc3Sc3ccc(C(F)(F)F)cc32)CC1`, for which, in experiment [4], the Potency was 28.2 µM (active). Besides, the Potency entry in experiment [5] is “inactive”.

Consider `CC(CN1c2ccccc2Sc2ccccc21)N(C)C` (stereo not drawn), for which the Potency result in experiment [6], in experiment [5] and in experiment [8] was “inactive” each time. Also, the Potency in experiment [7] was 11.2 µM (active).

In the case of `CN1CCc2cccc3c2[C@H]1Cc1ccc(O)c(O)c1-3`, the Potency entry in experiment [4] and in experiment [5] was “inactive” in each case.
